PubChem BioAssay
For some assays here: Entries with a potency or affinity are not part of this list. Active and inactive are the calls of the source. Unless noted, the rule behind the calls is not given here.

Assays:
[1] = antimalarial activity against Dd2 strain (AID 2302;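 active = growth inhibition above 50% at the single 2 µM test dose, taken to imply half-maximal potency below 2 µM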;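 note: 0% = DMSO untreated growth and 100% = chloroquine plus artemisinin killed control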); settings: P. falciparum Dd2 in RBCs, LDH growth readout, 72 h; at 2 µM; stronger effect = higher value
[2] = HepG2 cytotoxicity, primary screen, cytotoxicity control for P. falciparum antimalarial project, cell-based, ATP luminescence (AID 2303;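 active = inhibition above 50%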;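 note: 0% = DMSO wells and 100% = digitonin-killed cells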); settings: HepG2 viability, 24-48 h, at 10 µM, stronger effect = higher value
[3] = molecular target: L-lactate dehydrogenase (Plasmodium falciparum (isolate CDC / Honduras)) (UniProt Q27743); assay: PfLDH activity inhibition – cell lysate, 3D7 strain, counter-screen for P. falciparum growth inhibition project (AID 2304);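 note: 0% = vehicle and 100% = reference inhibitor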; settings: P. falciparum 3D7 crude extract, LDH APAD/NBT absorbance; at 2 µM; stronger effect = higher value
[4] = inhibition of 3D7 malaria parasite growth – strain 3D7 (AID 2306);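 note: 0% = DMSO wells and 100% = chloroquine plus artemisinin control wells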; settings: P. falciparum 3D7 erythrocytic growth, LDH absorbance, 72 h; at 2 µM; stronger effect = higher value
[5] = molecular target: Calcium-dependent protein kinase 1 (Plasmodium falciparum (isolate 3D7)) (UniProt P62344); assay: PfCDPK1 kinase inhibitors, biochemical, TCAMS library (AID 1159585; cut-off not given, nearly all actives have IC50 up to about 0.98 µM;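 note: inhibitors leave more ATP so luminescence rises with inhibition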); settings: recombinant PfCDPK1, Kinase-Glo ATP depletion luminescence
[6] = molecular target: Plasmodium falciparum protein kinase 6 (PK6, PF3D7_1337100) (UniProt Q8IDW1); assay: PfPK6 kinase inhibitors, biochemical, TCAMS library (AID 1159586); settings: recombinant PfPK6, Kinase-Glo ATP depletion luminescence
[7] = molecular target: Protein kinase 7 (PK7), Plasmodium falciparum 3D7 (PF3D7_0213400) (UniProt Q7YTF7); assay: inhibition of Plasmodium PK7 catalytic activity – biochemical, TCAMS antimalarial set, Kinase-Glo luminescence (AID 1159587); settings: recombinant PfPK7, Kinase-Glo ATP depletion luminescence
[8] = molecular target: Calcium-dependent protein kinase 4 (Plasmodium falciparum (isolate 3D7)) (UniProt Q8IBS5); assay: PfCDPK4 kinase inhibitors, biochemical, TCAMS library (AID 1159588; cut-off not given, nearly all actives have IC50 up to about 0.91 µM); settings: recombinant PfCDPK4, Kinase-Glo ATP depletion luminescence
Calcium-dependent protein kinase 4 (Plasmodium falciparum (isolate 3D7)), sequence (Q8IBS5 whole entry, looked up): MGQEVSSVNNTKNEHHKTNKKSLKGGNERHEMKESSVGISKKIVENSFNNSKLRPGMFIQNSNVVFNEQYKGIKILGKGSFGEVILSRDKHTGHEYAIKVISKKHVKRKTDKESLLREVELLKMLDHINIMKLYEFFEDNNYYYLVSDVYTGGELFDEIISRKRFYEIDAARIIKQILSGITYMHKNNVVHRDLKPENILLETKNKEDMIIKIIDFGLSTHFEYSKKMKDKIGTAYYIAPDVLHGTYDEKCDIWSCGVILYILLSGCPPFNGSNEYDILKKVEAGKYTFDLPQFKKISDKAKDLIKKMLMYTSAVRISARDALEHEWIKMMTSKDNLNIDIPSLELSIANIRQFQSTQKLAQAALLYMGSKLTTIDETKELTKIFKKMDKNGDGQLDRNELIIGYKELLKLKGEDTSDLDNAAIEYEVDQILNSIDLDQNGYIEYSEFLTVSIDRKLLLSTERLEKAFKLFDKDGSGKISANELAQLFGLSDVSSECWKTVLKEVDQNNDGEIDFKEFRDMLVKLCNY

L-lactate dehydrogenase (Plasmodium falciparum (isolate CDC / Honduras)), sequence (Q27743 whole entry, looked up): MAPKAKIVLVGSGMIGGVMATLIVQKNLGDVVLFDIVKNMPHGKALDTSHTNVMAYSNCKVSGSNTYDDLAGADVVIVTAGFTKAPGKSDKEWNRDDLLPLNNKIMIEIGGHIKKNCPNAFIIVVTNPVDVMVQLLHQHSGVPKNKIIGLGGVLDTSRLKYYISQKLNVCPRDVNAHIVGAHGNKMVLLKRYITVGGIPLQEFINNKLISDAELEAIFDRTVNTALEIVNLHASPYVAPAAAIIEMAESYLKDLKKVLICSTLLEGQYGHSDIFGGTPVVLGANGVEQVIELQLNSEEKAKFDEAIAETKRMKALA
Plasmodium falciparum protein kinase 6 (PK6, PF3D7_1337100), sequence (Q8IDW1 1-305): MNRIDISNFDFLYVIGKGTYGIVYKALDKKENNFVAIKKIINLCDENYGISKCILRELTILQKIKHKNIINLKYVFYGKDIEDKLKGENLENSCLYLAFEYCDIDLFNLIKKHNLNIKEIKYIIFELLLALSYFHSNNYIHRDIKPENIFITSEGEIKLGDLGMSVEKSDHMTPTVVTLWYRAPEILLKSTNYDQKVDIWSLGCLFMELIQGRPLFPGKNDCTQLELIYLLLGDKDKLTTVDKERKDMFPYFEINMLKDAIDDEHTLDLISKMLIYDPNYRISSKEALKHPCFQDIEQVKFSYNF
Protein kinase 7 (PK7), Plasmodium falciparum 3D7 (PF3D7_0213400), sequence (Q7YTF7 1-343): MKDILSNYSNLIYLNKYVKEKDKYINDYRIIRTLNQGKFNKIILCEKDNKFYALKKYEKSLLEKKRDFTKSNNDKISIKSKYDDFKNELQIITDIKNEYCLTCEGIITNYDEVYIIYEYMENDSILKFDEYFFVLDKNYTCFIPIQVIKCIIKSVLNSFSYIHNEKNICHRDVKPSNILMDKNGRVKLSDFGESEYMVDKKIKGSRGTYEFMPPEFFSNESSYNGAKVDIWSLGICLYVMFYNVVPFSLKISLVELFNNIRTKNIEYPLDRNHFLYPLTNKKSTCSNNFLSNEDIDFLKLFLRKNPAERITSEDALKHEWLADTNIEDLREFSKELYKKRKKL
Calcium-dependent protein kinase 1 (Plasmodium falciparum (isolate 3D7)), sequence (P62344 whole entry, looked up): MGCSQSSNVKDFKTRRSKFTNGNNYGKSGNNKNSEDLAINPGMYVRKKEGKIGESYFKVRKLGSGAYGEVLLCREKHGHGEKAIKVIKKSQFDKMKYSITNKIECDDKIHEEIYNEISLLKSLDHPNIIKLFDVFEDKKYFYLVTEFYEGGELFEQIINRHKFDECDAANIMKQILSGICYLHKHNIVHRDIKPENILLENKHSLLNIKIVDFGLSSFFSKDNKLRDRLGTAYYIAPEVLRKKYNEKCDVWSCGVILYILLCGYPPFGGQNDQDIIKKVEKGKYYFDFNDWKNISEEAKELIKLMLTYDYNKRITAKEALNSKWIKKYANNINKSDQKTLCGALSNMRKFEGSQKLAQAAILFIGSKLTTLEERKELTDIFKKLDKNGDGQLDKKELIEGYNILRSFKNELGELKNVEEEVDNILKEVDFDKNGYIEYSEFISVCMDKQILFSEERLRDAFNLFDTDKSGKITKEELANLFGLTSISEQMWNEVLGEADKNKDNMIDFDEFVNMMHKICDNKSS

COc1cc(CN2CCC(N3CCc4cc(NC(=O)c5cc(C)on5)ccc43)C2)ccc1F (stereo not given)
active: growth inhibition [1] 96% | growth inhibition [4] 91%
inactive: inhibition [2] 1% | inhibition [3] 0% | outcome [5] | outcome [6] | outcome [7] | outcome [8]

CCOC(=O)C(CO)NC(=O)c1ccc([N+](=O)[O-])o1 (stereo not given)
inactive: growth inhibition [1] 2% | inhibition [2] -5% | inhibition [3] 8% | outcome [5] | outcome [6] | outcome [7] | outcome [8]
active: growth inhibition [4] 96%

COc1ccc2c(c1C1CCN(CCCCNC(=O)c3ccc(-c4ccc(Cl)cn4)cc3)CC1)CCCC2
inactive: growth inhibition [1] 49% | inhibition [2] 29% | inhibition [3] -2% | outcome [5] | outcome [6] | outcome [7] | outcome [8]
active: growth inhibition [4] 90%

Cc1nc(N2CCC(C)CC2)c2c3c(sc2n1)CCCC3
inactive: growth inhibition [1] 39% | inhibition [2] 13% | inhibition [3] 1% | outcome [5] | outcome [6] | outcome [7] | outcome [8]
active: growth inhibition [4] 93%

Cc1cc(N2CCCN(C)CC2)nc(Nc2ccc(Br)cc2)n1
active: growth inhibition [4] 94%
inactive: growth inhibition [1] 14% | inhibition [2] 8% | inhibition [3] 7% | outcome [5] | outcome [6] | outcome [7] | outcome [8]

O=C(Cc1cnc[nH]1)Nc1cccc(-c2ccc(-c3nc4ccccc4[nH]3)cc2)c1
active: growth inhibition [1] 72% | growth inhibition [4] 99%
inactive: inhibition [2] 7% | inhibition [3] -1% | outcome [5] | outcome [6] | outcome [7] | outcome [8]

Oc1ccc(Cc2cc(Oc3c(I)cc(CCc4ncc[nH]4)cc3I)ccc2O)cc1
active: growth inhibition [4] 101%
inactive: growth inhibition [1] 32% | inhibition [2] 10% | inhibition [3] -3% | outcome [5] | outcome [6] | outcome [7] | outcome [8]

Cc1c(CNCCCNc2cc(=O)c3ccccc3[nH]2)sc(-c2ccco2)c1Br
inactive: growth inhibition [1] 39% | inhibition [2] -4% | inhibition [3] -1% | outcome [5] | outcome [6] | outcome [7] | outcome [8]
active: growth inhibition [4] 93%

CCCN1CCN(c2cc(S(=O)(=O)Nc3ccc(C(=O)NCc4cccc(C(F)(F)F)c4)cc3)ccc2OC)CC1
active: growth inhibition [4] 92%
inactive: growth inhibition [1] 8% | inhibition [2] 27% | inhibition [3] -3% | outcome [5] | outcome [6] | outcome [7] | outcome [8]

CC1(C)N=C(N)NC(Nc2ccc(F)c(F)c2)=N1
inactive: growth inhibition [1] 1% | inhibition [3] -10% | outcome [5] | outcome [6] | outcome [7] | outcome [8]
active: inhibition [2] 59% | growth inhibition [4] 91%

Cc1cc(C)cc(OCC(O)CN(CCN2CCOCC2)C(=O)Nc2ccc(Br)cc2)c1 (stereo not given)
active: growth inhibition [4] 85%
inactive: growth inhibition [1] 19% | inhibition [2] 7% | inhibition [3] 0% | outcome [5] | outcome [6] | outcome [7] | outcome [8]

CC(C)c1ccc(CN2CCC(CNC(=O)c3cc(-c4ccccc4F)cs3)C2)cc1 (stereo not given)
inactive: growth inhibition [1] 29% | inhibition [2] 32% | inhibition [3] 5% | outcome [5] | outcome [6] | outcome [7] | outcome [8]
active: growth inhibition [4] 101%

CC1Cc2ccccc2N1CC(=O)Nc1cc(C(F)(F)F)ccc1-n1cncn1 (stereo not given)
inactive: inhibition [2] 17% | inhibition [3] 1% | outcome [5] | outcome [6] | outcome [7] | outcome [8]
active: growth inhibition [1] 97% | growth inhibition [4] 97%

CS(=O)(=O)c1cccc(-c2cnc(N)c3cc(-c4ccc5c(c4)OCO5)ccc23)c1
inactive: growth inhibition [1] 23% | inhibition [2] 37% | inhibition [3] 1% | outcome [5] | outcome [6] | outcome [7] | outcome [8]
active: growth inhibition [4] 91%

Nc1nc(N)c2cc(N(Cc3ccccc3)Cc3ccccc3)ccc2n1
active: growth inhibition [1] 88% | inhibition [2] 69% | growth inhibition [4] 99%
inactive: inhibition [3] 3% | outcome [5] | outcome [6] | outcome [7] | outcome [8]

Cc1cc(C(=O)OCC(N)=O)c(C)n1-c1ccc(F)cc1
active: growth inhibition [1] 96% | growth inhibition [4] 97%
inactive: inhibition [2] -12% | inhibition [3] 1% | outcome [5] | outcome [6] | outcome [7] | outcome [8]

COc1ccc(N2CCN(CCCCNC(=O)c3ccc(NC(=O)c4cc(C(F)(F)F)cc(C(F)(F)F)c4)cc3)CC2)c(OC)c1
inactive: inhibition [2] 30% | inhibition [3] 2% | outcome [5] | outcome [6] | outcome [7] | outcome [8]
active: growth inhibition [1] 99% | growth inhibition [4] 100%

O=C(Nc1ccc(Cn2nc(Cl)c(N3CCCNCC3)cc2=O)cc1)c1ccc(-c2ccccc2)cc1
active: inhibition [2] 93% | growth inhibition [4] 87%
inactive: growth inhibition [1] 35% | inhibition [3] 0% | outcome [5] | outcome [6] | outcome [7] | outcome [8]

CN1CCC(NCc2cccc(-c3ccc(S(=O)(=O)NCCc4ccccn4)c(F)c3)c2)CC1
active: growth inhibition [4] 98%
inactive: growth inhibition [1] 26% | inhibition [2] 11% | inhibition [3] 7% | outcome [5] | outcome [6] | outcome [7] | outcome [8]

CC1CC(NCCCNc2cc(=O)c3ccccc3[nH]2)c2c1cc(Cl)c(Cl)c2Cl (stereo not given)
active: growth inhibition [1] 70% | growth inhibition [4] 98%
inactive: inhibition [2] 1% | inhibition [3] 3% | outcome [5] | outcome [6] | outcome [7] | outcome [8]

Nc1c2c(nc3ccc(NC(=O)CCCCCCc4ccccc4)cc13)CCCC2
active: growth inhibition [1] 90% | inhibition [2] 100% | growth inhibition [4] 100%
inactive: inhibition [3] 4% | outcome [5] | outcome [6] | outcome [7] | outcome [8]

O=C(/C=C/c1ccc(Cl)c(Cl)c1)NCCC(CN1CCC(c2c[nH]c3ccccc23)CC1)c1ccccc1 (stereo not given)
inactive: growth inhibition [1] 42% | inhibition [3] -6% | outcome [5] | outcome [6] | outcome [7] | outcome [8]
active: inhibition [2] 84% | growth inhibition [4] 100%

CCc1ccc(NC(=O)c2cccc(CN3CCCN(CC4CCCCC4)CC3)c2)cc1
active: inhibition [2] 62% | growth inhibition [4] 85%
inactive: growth inhibition [1] 41% | inhibition [3] 4% | outcome [5] | outcome [6] | outcome [7] | outcome [8]

COc1cc2nc(N3CCC(CNC(=O)/C=C/c4ccccc4F)CC3)nc(N)c2cc1OC
inactive: inhibition [2] -4% | inhibition [3] 5% | outcome [5] | outcome [6] | outcome [7] | outcome [8]
active: growth inhibition [1] 88% | growth inhibition [4] 100%

CC(C)NCc1ccc(-c2ccc(CN3CCCC(c4ccccc4)C3)cc2)c(C(=O)NC2Cc3ccccc3C2)c1 (stereo not given)
active: growth inhibition [1] 64% | growth inhibition [4] 96%
inactive: inhibition [2] 41% | inhibition [3] 3% | outcome [5] | outcome [6] | outcome [7] | outcome [8]

Fc1ccc(COc2ccc(Nc3ncnc4ccc(I)cc34)cc2Cl)cc1
active: growth inhibition [4] 86%
inactive: growth inhibition [1] 30% | inhibition [2] 28% | inhibition [3] -5% | outcome [5] | outcome [6] | outcome [7] | outcome [8]

Fc1ccc2nc(-c3ccc(-c4cccc(CN5CCCCC5)c4)cc3)[nH]c2c1
active: growth inhibition [1] 101% | growth inhibition [4] 100%
inactive: inhibition [2] 10% | inhibition [3] -6% | outcome [5] | outcome [6] | outcome [7] | outcome [8]

COCCNCc1ncsc1-c1ccc2c(Nc3cc(O)ccc3C)ccnc2c1
inactive: growth inhibition [1] 40% | inhibition [2] 9% | inhibition [3] 6% | outcome [5] | outcome [6] | outcome [7] | outcome [8]
active: growth inhibition [4] 101%

N/C(=N/C(=NCCCCCCN=C(/N=C(/N)Nc1ccc(Cl)cc1)N1CCOCC1)N1CCOCC1)Nc1ccc(Cl)cc1
inactive: inhibition [2] -11% | inhibition [3] 2% | outcome [5] | outcome [6] | outcome [7] | outcome [8]
active: growth inhibition [1] 91% | growth inhibition [4] 93%

CCN(CC)CCN(Cc1ccc(-c2ccc(C(F)(F)F)cc2)cc1)C(=O)Cn1c(CCc2cc(F)cc(F)c2F)nc(=O)c2ccccc21
inactive: inhibition [2] 36% | inhibition [3] 1% | outcome [5] | outcome [6] | outcome [7] | outcome [8]
active: growth inhibition [1] 77% | growth inhibition [4] 101%

COc1cc2ccccc2cc1OCCCN1CCN(CC(c2ccc(F)cc2)N2CCN(C(C)C)CC2)CC1 (stereo not given)
inactive: inhibition [3] -3% | outcome [5] | outcome [6] | outcome [7] | outcome [8]
active: growth inhibition [1] 92% | inhibition [2] 72% | growth inhibition [4] 100%

c1ccc(CNCc2cccc(-c3ccc(-c4nc5ccccc5[nH]4)cc3)c2)cc1
active: growth inhibition [4] 97%
inactive: growth inhibition [1] 39% | inhibition [2] 10% | inhibition [3] -5% | outcome [5] | outcome [6] | outcome [7] | outcome [8]

O=C(CSc1ccccn1)Nc1c(F)cccc1F
inactive: growth inhibition [1] -5% | inhibition [2] -2% | inhibition [3] 1% | outcome [5] | outcome [6] | outcome [7] | outcome [8]
active: growth inhibition [4] 88%

CSc1ccc(CN2CCC(NC(=O)c3ccc(-c4ccc(N(C)C)cc4)s3)CC2)cc1
inactive: growth inhibition [1] 26% | inhibition [2] 30% | inhibition [3] -2% | outcome [5] | outcome [6] | outcome [7] | outcome [8]
active: growth inhibition [4] 86%

CCCC(=O)NC(c1ccc(C)cc1)c1ccc2cccnc2c1O (stereo not given)
inactive: growth inhibition [1] 45% | inhibition [3] -4% | outcome [5] | outcome [6] | outcome [7] | outcome [8]
active: inhibition [2] 52% | growth inhibition [4] 88%

CCCCOc1c(CCNCCCCNCCc2cc(F)c3ccccc3c2OCCCC)cc(F)c2ccccc12
active: growth inhibition [1] 78% | inhibition [2] 97% | growth inhibition [4] 96%
inactive: inhibition [3] -3% | outcome [5] | outcome [6] | outcome [7] | outcome [8]

CC(=O)N1N=C(c2ccc(Cl)cc2)Sc2c1nc(-c1ccccc1)n2C(C)=O
inactive: inhibition [2] -3% | inhibition [3] 3% | outcome [5] | outcome [6] | outcome [7] | outcome [8]
active: growth inhibition [1] 81% | growth inhibition [4] 105%

COc1ccc(-c2csc3ncnc(Cl)c23)cc1
inactive: inhibition [2] -15% | inhibition [3] 5% | outcome [5] | outcome [6] | outcome [7] | outcome [8]
active: growth inhibition [1] 97% | growth inhibition [4] 96%

COc1cc(CNC2Cc3ccccc3C2)ccc1Oc1ccc2nc[nH]c2c1
inactive: inhibition [2] 30% | inhibition [3] -1% | outcome [5] | outcome [6] | outcome [7] | outcome [8]
active: growth inhibition [1] 50% | growth inhibition [4] 98%

CCCCCCCN1CC[C@@H](CCCc2ccnc3ccc(OCCCCN=C(N)NO)cc23)[C@@H](CC)C1
inactive: growth inhibition [1] 39% | inhibition [2] 27% | inhibition [3] 2% | outcome [5] | outcome [6] | outcome [7] | outcome [8]
active: growth inhibition [4] 90%
